Results from PubChem BioAssay AID504660 (National Center for Advancing Translational Sciences (NCATS), 2011).
Where “and” joins values, the source holds several entries; their conditions need not be identical. Equal values may be shown once. The whole screen tested about 360,000 compounds, of which about 3,700 (1%) were called active. Shown is part of a subset that was picked to be rich in actives. Values without a mark were called inactive. Rule as the data show it: active = activation above about 30%; inactive = the rest.

Each compound was assayed against D(1A) dopamine receptor (Homo sapiens) (UniProt P21728) (assay: Allosteric Agonists of the Human D1 Dopamine Receptor: qHTS). Conditions: HEK293 T-REx D1 cells, calcium flux, agonist mode; at 2 µM; stronger effect = higher value.
D(1A) dopamine receptor (Homo sapiens), sequence (P21728 whole entry, looked up): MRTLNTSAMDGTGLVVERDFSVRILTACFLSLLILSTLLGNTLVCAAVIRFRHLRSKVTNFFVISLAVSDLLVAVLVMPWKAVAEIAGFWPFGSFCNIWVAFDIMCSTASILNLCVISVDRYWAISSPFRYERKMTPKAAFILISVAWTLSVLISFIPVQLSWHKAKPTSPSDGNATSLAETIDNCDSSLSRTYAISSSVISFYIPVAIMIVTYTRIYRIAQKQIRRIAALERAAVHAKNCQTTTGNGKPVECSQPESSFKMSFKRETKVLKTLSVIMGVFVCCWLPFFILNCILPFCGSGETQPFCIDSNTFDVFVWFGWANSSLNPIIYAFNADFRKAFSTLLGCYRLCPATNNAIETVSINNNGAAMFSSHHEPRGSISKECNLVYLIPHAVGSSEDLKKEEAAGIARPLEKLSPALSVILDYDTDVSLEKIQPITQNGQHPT
Method in brief: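 Agonism was scored from calcium flux recorded over 180 s (1 read/s) after pintool compound addition, following a 10-cycle baseline. Cells were inducible force-coupled HEK293 TREx D1, plated overnight at 30 C and loaded with no-wash calcium dye.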
Also: 0% is about no effect.

Row | Compound | activation
1 | Cn1nnnc1SCCNCc1ccc(Cl)c(Cl)c1 | -0.329%
2 | CCn1cc(CN2CCC(C(=O)Nc3cccc(-c4cccc(Cl)c4)c3)CC2)cn1 | 10.6%
3 | O=C(O)CCC(=O)Nc1ccc(N2CCOCC2)cc1 | 4.21%
4 | CCC(=O)N1CCc2cc(Br)cc(S(=O)(=O)Nc3ccc(C)cc3C)c21 | 0.918%
5 | Cc1cc(C)c(S(=O)(=O)N2CCC(C(=O)OCc3c(C)noc3C)CC2)c(C)c1 | 45.3% (active)
6 | O=C(/C=C/c1ccc(F)cc1)NC(=S)NNC(=O)c1cccnc1 | 1.33%
7 | O=C(CCS(=O)(=O)c1ccccc1)N(Cc1cccnc1)c1nc2c(F)cccc2s1 | 7.8%
8 | Cc1ccc2[nH]cc(CCNC(=O)C3CCCCC3)c2c1 | 5.96%
9 | O=C(C1CCC(Cn2c(=O)c3sccc3n(Cc3ccccc3F)c2=O)CC1)N1CCCCC1 (centres undefined) | 1.57%
10 | O=C(CNC(=O)c1ccccc1F)c1ccc(Br)cc1 | -0.969%
11 | CCCOc1ccc(-c2c(C(=O)N/N=C/c3ccco3)nnn2-c2nonc2N)cc1 | 13.8%
12 | Cc1noc(C)c1-c1ccc2ncnc(NCc3ccc(F)c(F)c3)c2c1 | 131% (active)
13 | Cc1cccc(NC(=O)c2cccc(C(=O)Nc3cccc(C)c3C)n2)c1C | 2.25%
14 | CC(NC(=S)Nc1ccc(S(N)(=O)=O)cc1)c1ccc2c(c1)OCO2 (centres undefined) | 3.07%
15 | CCOC(=O)c1c(S(=O)(=O)NCC(=O)Nc2ccc(Cl)c(C(F)(F)F)c2)c(C)n(C)c1C | 6.5%
16 | O=C(NCCN1C(=O)S/C(=C\c2cccnc2)C1=O)c1ccc(S(=O)(=O)N2CCCC2)cc1 | 1.07%
17 | COc1cccc(C(=O)NC2=NC(c3ccc(N(C)C)cc3)CC(=O)N2)c1 (centres undefined) | -0.763%
18 | COc1ccc(C)cc1NC(=O)C(OC(=O)c1cccc(S(=O)(=O)N(C)c2ccccc2)c1)c1ccccc1 (centres undefined) | 0.857%
19 | COc1ccc(NC(=O)CSC2=Nc3ccccc3C3=NC(CC(=O)NCc4ccccc4OC)C(=O)N23)cc1Cl (centres undefined) | 4.46%
20 | CCc1ccc(C2CC(=O)c3c([nH]c(C(=O)OCc4ccc(C)cc4)c3C)C2)cc1 (centres undefined) | 3.18%
21 | Cc1ccc(Nc2c(-c3ccc(N(C)C)cc3)nc3nc[nH]n23)cc1 | 39.9% (active)
22 | Cn1nnnc1SCCCNCc1ccc(Cl)cc1 | 8.22%
23 | CC(C)c1ccc(Cn2c(COc3ccccc3)nc3ccccc32)cc1 | 32.7% (active)

Row | Compound | activation
24 | CCCCCCn1nnc2sc(-c3ccccc3)cc2c1=O | 2.52%
25 | COc1ccc(Cl)cc1NC(=O)CSc1nc(=O)[nH]c2c1CCCC2 | 6.85%
26 | CCOc1ccc(NC(=O)c2cn(C3CCCCC3)c(=O)c3c2c2ccccc2n3C)cc1 | 2.25%
27 | COc1cccc(N2CCN(C(=O)CCCCCn3c(=O)[nH]c4ccccc4c3=O)CC2)c1 | 3.15%
28 | CCOc1ccc(CCNC(=O)c2c(C)oc3ncn(C)c(=O)c23)cc1 | 0.93%
29 | COC(=O)c1cc(S(=O)(=O)NCC2CCN(Cc3ccc(Cl)cc3)CC2)cn1C | 35.7% (active)
30 | Cc1ccc2c(c1)N(C(=O)CCC(=O)NCc1ccccc1F)CC(C)O2 (centres undefined) | 1.03%
31 | CC(=N\NC(=O)c1cc(Br)ccc1O)/C(=N/O)C(=O)Nc1ccccc1 | 5.39%
32 | CCc1cccc(NC(=O)c2cnc(N3CCOCC3)c3ccccc23)c1 | -0.292%
33 | O=c1c(-c2ccc(Cl)cc2)[n+]([O-])c2ccccc2n1OCc1nc2ccccc2[nH]1 | -0.955%
34 | CC(C)C(=O)Nc1nc2c(s1)CC(C(C)(C)C)CC2 (centres undefined) | 1.03%
35 | CC(=O)c1c(Nc2ccccc2)sc(C(=O)c2ccccc2)c1C | 5.07%
36 | Cc1cc(C)c2oc(-c3cccc(NC(=O)c4cccc(F)c4)c3C)nc2c1 | 1.24%
37 | Cc1cc(NC(=O)C2CCC(CNS(=O)(=O)c3ccc(Br)s3)CC2)ccc1Br (centres undefined) | 9.94%
38 | CCOC(=O)c1cc2c(=O)n3ccccc3nc2n(Cc2ccco2)c1=NC(=O)c1ccc(F)cc1 | -0.478%
39 | O=c1c(NCc2cccs2)nccn1-c1ccccc1 | 2.15%
40 | Cn1c(=O)c2c(SCC(=O)N3CCc4ccccc43)nc(-c3ccc(Cl)cc3)nc2n(C)c1=O | 0.75%
41 | Fc1cnc(N2CCOCC2)nc1NCc1ccccc1 | 1.23%
42 | O=S(=O)(c1ccc2c(c1)OCCO2)N1CCN(S(=O)(=O)c2cc(F)ccc2F)CC1 | 6.6%
43 | Cc1ccc(C(=O)N2c3ncnn3C3(CCCCC3)[C@@H]3CCCC[C@@H]32)cc1 | -0.224%
44 | CCc1ccc(NC(=O)C2CCCN2S(=O)(=O)c2ccc3nc(-c4ccccc4)[nH]c3c2)cc1 (centres undefined) | 0.736%
45 | Cn1nc(-c2ccccc2)c(CO)c1Sc1ccccc1 | 2.17%
46 | Cc1nc(SCCOc2ccc(Cl)cc2)[nH]c(=O)c1Cc1ccccc1 | -1.18%

Row | Compound | activation
47 | COC(=O)c1sc(-c2ccc(C(C)(C)C)cc2)cc1NC(=O)/C=C/C(=O)O | 33% (active)
48 | Cc1cc(OCC(=O)Nc2ncn[nH]2)c(C)c(C)c1Br | 1.36%
49 | O=C(NCc1nnc(C(=O)Nc2ccc(C(F)(F)F)cc2Cl)o1)c1ccccc1 | -0.686%
50 | Cc1cccc(OCC(O)Cn2c(=N)n(CCN3CCOCC3)c3ccccc32)c1 (centres undefined) | 0.333%
51 | CN(C)c1ccc(C(CNS(=O)(=O)c2cc(F)ccc2F)N2CCOCC2)cc1 (centres undefined) | 5.52%
52 | Cc1ccc(-n2ncc3c(N4CCC(C(N)=O)CC4)ncnc32)cc1 | -2.06%
53 | O=C(NCc1ccc2c(c1)CCN2C(=O)c1ccccc1)c1ccccc1 | 2.65%
54 | CN(C)CCCn1c(SCc2ccc(Cl)cc2)nnc1-c1ccncc1 | 0.237%
55 | CCCCc1nn2c(=O)cc(COC(=O)c3ccc(NC(=O)c4ccccc4C)cc3)nc2s1 | 4.38%
56 | C=CCSc1nnc(N2C(=O)C(O)=C(C(=O)c3ccco3)C2c2ccc(F)cc2)s1 (centres undefined) | 54.8% (active)
57 | NS(=O)(=O)c1ccc(NC(=O)COC(=O)c2c3c(nc4ccccc24)/C(=C\c2ccc4c(c2)OCO4)CCC3)cc1 | 59.4% (active)
58 | C=CCC1=C/C(=C\c2c(N)n3nc(CC(=O)N4CCOCC4)sc3nc2=O)C=C(OC)C1=O | 38.1% (active)
59 | Cc1ccc(Nc2c(-c3ccc(C)cc3)nc3cnccn23)cc1 | 3.9%
60 | COCCNC(=O)c1ccc(Cn2c(SCC(=O)NCC3CCCO3)nc3ccc(Br)cc3c2=O)cc1 (centres undefined) | 2.13%
61 | CCN(CC)c1ccc2oc(=O)c(C)nc2c1 | 192% (active)
62 | Cc1ccc(Cl)cc1N1CCN(C(=O)c2cccn3c(=O)c4cc(Cl)ccc4nc23)CC1 | 2.28%
63 | c1ccc2c(NC3C4CC5CC(C4)CC3C5)nc(N3CCOCC3)nc2c1 (centres undefined) | 38.3% (active)
64 | O=C(Nc1ccc2nc(SCC(=O)N3CCCc4ccccc43)sc2c1)c1ccc(F)cc1 | 5.54%
65 | CCOC(=O)c1cc2ccccc2nc1C | 31.8% (active)
66 | Cc1c(NC(=O)c2cc(=O)c3ccccc3o2)c(=O)n(-c2ccccc2)n1C | -0.0323%
67 | CC(Oc1ccc(Br)cc1)C(=O)NC1CCCCCC1 (centres undefined) | 1.77%
68 | COc1ccccc1NC(=O)C(=O)c1cc(C)n(-c2ccccc2F)c1C | 1.84%
69 | COc1cc(=O)[nH]c(=O)n1C(=O)Cc1ccccc1 | 3.4%

Row | Compound | activation
70 | COc1ccc(CC(=O)Nc2nnc3n2CCS3)cc1OC | 1.78%
71 | Cc1cc(C)c(NC(=O)C[N+](C)(C)CC(O)COc2cccc3ccccc23)c(C)c1 (centres undefined) | 62.2% (active)
72 | COc1ccc(-c2cc(-c3ccc(F)cc3)nc3c2COc2ccccc2-3)cc1 | -0.494%
73 | CCOc1ccc(NC(=O)CC2C(=O)N(c3cccc(OC)c3)C(=O)N2C2CCCCC2)cc1 (centres undefined) | 2.76%
74 | Cc1ccc(C(=O)Nc2nc(-c3ccccc3)ns2)cc1 | -0.0471%
75 | CCC(O)C1CCN(Cc2cn(-c3ccc(OC)cc3)nc2-c2cccc(F)c2)CC1 (centres undefined) | 34.2% (active)
76 | CC(NC(=S)Nc1ccc(OC(F)F)cc1)c1ccc(F)cc1 (centres undefined) | 41.7% (active)
77 | Cc1cc2c(s1)c1cnn(Cc3cc(F)c(Cl)cc3Cl)c(=O)c1n2C | -0.162%
78 | Cc1ccc2c(=O)c(C(=O)c3cccc(Cl)c3)cn(CC(=O)NCc3ccccc3)c2n1 | 0.234%
79 | Cc1ccccc1NC(=S)NC(=O)Cc1ccc(Cl)cc1 | 69.1% (active)
80 | CCOc1ccc(C(=O)NC2CCN(C(=O)Nc3ccccc3OC)CC2)cc1 | 0.137%
81 | Cc1ccc(C(C)(C)C)c(OCCCCN2CCCC2)c1 | 8.62%
82 | Fc1ccc(-n2ncc3c(Nc4ccc(Oc5ccccc5)cc4)ncnc32)cc1 | 0.314%
83 | CCOC(=O)c1cc(NC(=O)c2ccc(Cl)cc2)c(=O)oc1-c1ccccc1 | 3.05%
84 | O=S(=O)(NC1CC1)c1ccc2c3c(cccc13)CC2 | 2.42%
85 | CCOc1ccc(CNC(=O)c2ccc3c(c2)nnn3C2CCCC2)cc1 | 1.9%
86 | CC1CCN(S(=O)(=O)c2ccc3c(c2)N(CC(=O)NCCc2ccccc2)C(=O)CO3)CC1 | 1.33%
87 | CCCN1C(=O)C(Cc2nc3ccccc3c(=O)n2-c2ccccc2)c2cc(C)ccc21 (centres undefined) | 5.26% and 5.84%
88 | CCSC1=NCCN1C(=O)c1ccc(S(=O)(=O)N(CC)CC)cc1 | 1.17%
89 | Cc1cccc(OCCSc2nc3ccc(NC(=O)COc4ccccc4C)cc3s2)c1 | 14.8%
